# Reference: PubChem BioAssay AID861 (The Scripps Research Institute Molecular Screening Center, 2007)
# In all, about 200,000 compounds went through this assay and about 360 (0.18%) were called active. Many of the other results were omitted from the sample, so actives are more common in it than they were. Unmarked numbers belong to inactive results. Rule as the data show it: active = inhibition above about 25%; inactive = the rest.
# Molecular target: Toll-like receptor 4 (Homo sapiens) + Myeloid differentiation primary response protein MyD88 (Homo sapiens) (UniProt O00206+Q99836)
# Sequence (O00206 whole entry, looked up): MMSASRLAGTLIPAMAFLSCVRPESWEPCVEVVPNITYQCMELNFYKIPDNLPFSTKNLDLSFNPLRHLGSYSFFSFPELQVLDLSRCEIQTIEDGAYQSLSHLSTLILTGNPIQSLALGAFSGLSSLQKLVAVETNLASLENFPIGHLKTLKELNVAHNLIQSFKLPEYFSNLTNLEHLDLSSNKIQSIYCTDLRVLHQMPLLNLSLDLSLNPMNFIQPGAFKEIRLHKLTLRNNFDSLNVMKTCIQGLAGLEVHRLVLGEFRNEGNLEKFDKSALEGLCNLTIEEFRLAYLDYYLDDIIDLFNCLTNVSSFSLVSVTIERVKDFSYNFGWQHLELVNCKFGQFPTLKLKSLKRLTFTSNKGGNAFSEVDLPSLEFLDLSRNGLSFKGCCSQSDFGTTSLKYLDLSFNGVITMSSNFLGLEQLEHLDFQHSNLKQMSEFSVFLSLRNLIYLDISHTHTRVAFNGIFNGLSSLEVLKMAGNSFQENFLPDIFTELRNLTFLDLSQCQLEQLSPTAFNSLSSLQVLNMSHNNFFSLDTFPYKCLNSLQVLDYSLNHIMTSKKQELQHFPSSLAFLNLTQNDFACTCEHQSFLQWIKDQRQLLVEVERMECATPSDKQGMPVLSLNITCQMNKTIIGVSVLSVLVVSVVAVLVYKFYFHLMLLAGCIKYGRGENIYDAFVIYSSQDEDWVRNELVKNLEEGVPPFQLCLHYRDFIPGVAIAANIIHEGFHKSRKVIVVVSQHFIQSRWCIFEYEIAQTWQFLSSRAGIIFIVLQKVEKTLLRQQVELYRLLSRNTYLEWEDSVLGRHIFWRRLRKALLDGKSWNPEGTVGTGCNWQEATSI
# Sequence (Q99836 whole entry, looked up): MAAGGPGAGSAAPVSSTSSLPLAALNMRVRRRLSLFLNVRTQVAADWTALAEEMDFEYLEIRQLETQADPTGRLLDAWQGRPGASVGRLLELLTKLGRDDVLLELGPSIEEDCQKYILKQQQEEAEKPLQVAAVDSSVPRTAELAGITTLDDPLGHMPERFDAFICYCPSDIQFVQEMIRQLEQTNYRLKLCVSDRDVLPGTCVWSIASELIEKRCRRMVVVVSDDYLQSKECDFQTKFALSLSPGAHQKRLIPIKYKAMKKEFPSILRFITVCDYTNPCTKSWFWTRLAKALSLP
# Assay: disruptors of TLR4 binding to MyD88 – cell-based, HeLa CL3-4, BLA complementation, FRET ratio, primary screen (AID 861);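 also: 0% = vehicle and 100% = reference inhibitor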
# Details: HeLa CL3-4 TLR4/MyD88 BLA complementation, at 8.4 µM, hits give high values
row,SMILES,inhibition
1,CC(Oc1ccc(Br)cc1Br)C(=O)NC1CCCC1 (stereo not drawn),-3.01%
2,COc1cc(CN2CCNC(=O)C2CC(=O)NCCc2ncccc2C)cc(OC)c1 (stereo not drawn),-11.2%
3,COc1ccc(C2CC(c3cccs3)=NN2c2ccc(F)cc2)cc1OC (stereo not drawn),5.58%
4,CCOC(=O)c1c(N)sc(C(C)=O)c1C,1.12%
5,O=C(Nc1ccccc1Cc1ccccc1)c1ccc2c(c1)SC1=NS(=O)(=O)CCN12,14.2%
6,Cc1cc(C)c[n+](-c2nc3ccccc3nc2[N-]S(=O)(=O)c2cccs2)c1,-9.34%
7,Cc1nc(N=C(N)N)nc2c(C)cccc12,-6.85%
8,COc1ccccc1N1N=C(c2cccs2)CC1c1ccccc1 (stereo not drawn),44.4% (active)
9,CC(=O)Nc1ccc(C(=O)CSc2nc3ccc(C)cc3[nH]2)cc1,5.15%
10,COc1ccc(C2OCC3(CO2)SC(=O)NC3=O)cc1OC (stereo not drawn),6.58%
11,C=C(C)C1CC=C(C)/C(=N\NC(=O)CNc2ccccc2OC)C1 (stereo not drawn),3.79%
12,Nc1cc(C(F)(F)F)ccc1N1CCOCC1,2.5%
13,Cn1cc(CN2CCC(C(O)CCc3ccccc3)CC2)c(-c2ccccc2F)n1 (stereo not drawn),-13.8%
14,COc1cc(C(=O)N[C@@H](C)C(=O)NCc2ccco2)cc(OC)c1OC,5.84%
15,O=C(CCCOc1ccccc1)NCc1ccco1,9.17%
16,O=C(NCC1CCCO1)C1CCN(C2CCN(C(=O)C3CCCCC3)CC2)CC1 (stereo not drawn),-1.44%
17,Cc1cc(-c2csc(N)n2)c(C)n1Cc1ccccc1,5.78%
18,Cc1nc(N2CCN(c3ncccn3)CC2)c2oc3ccccc3c2n1,7.8%
19,CCC(=O)NC(=Nc1nc2ccccc2s1)NC(=O)CC,-5.21%
20,COc1ccc(NC(=S)NCC2CCN(c3ccc(OC)cc3)C2)cc1 (stereo not drawn),-0.81%
21,O=C(CSc1nnc(Nc2ccccc2)s1)Nc1cccnc1Cl,-6.41%
22,COc1cc(OC)cc(-c2nnc(N(C)C(=O)c3ccncc3)s2)c1,11.3%
23,Cc1cccc(C)c1N1CCN(S(=O)(=O)N2CCCCC2)CC1,-5.18%
24,Cc1nn(Cc2ccc(Cl)cc2)c(Cl)c1/C=N/NC(=O)CNc1ccccc1F,-10.4%

row,SMILES,inhibition
1,O=C(c1ccc(Cl)cc1)c1cnc(Nc2ccccc2)s1,25.8% (active)
2,CCCn1nnc(NC(=O)COc2ccc(CC)cc2)n1,9.27%
3,CNC(=O)c1ccsc1NC(=O)c1ccc(S(=O)(=O)N2CCOCC2)cc1,0.17%
4,CCCCCCn1c(CN2CCCCC2)nc2c1c(=O)n(C)c(=O)n2C,3.83%
5,CCC(C)(C)NC(=O)C(c1ccccn1)N(C(=O)c1csnn1)c1ccccc1 (stereo not drawn),2%
6,COC(=O)c1nc2n(n1)C(c1ccc([N+](=O)[O-])cc1)C(C(=O)Nc1ccc(Cl)cc1)=C(C)N2 (stereo not drawn),4.62%
7,O=C(NNC(=S)Nc1ccccc1)c1cccc(S(=O)(=O)N2CCOCC2)c1,-2.25%
8,COC(=O)/C(=C1\Oc2ccc(C(C)(C)C)cc2S1)C(F)(F)F,6.06%
9,CC(=O)c1c(C)[nH]c(C(=O)OCC(=O)Nc2sc3c(c2C#N)CCCC3)c1C,-2.59%
10,CC(=O)Nc1ccc(CN2CCN(Cc3ccc(F)c(F)c3)C(CCO)C2)cc1 (stereo not drawn),-0.85%
11,COc1cccc(C(=O)Nc2cc3c(cc2Br)OCCCO3)c1,5.11%
12,CCn1c(SCc2cc(=O)n3ccsc3n2)nc2ccccc21,-21.4%
13,O=C(Nc1ccccc1)O/N=C1\CCCCC1c1ccc([N+](=O)[O-])cc1[N+](=O)[O-] (stereo not drawn),5.14%
14,COc1ccc2cc(CCl)c(Cl)nc2c1,2.67%
15,COC(=O)Cc1cc(=O)n(-c2nc3ccccc3s2)[nH]1,25.2% (active)
16,O=C(c1ccc(F)cc1)c1cn(Cc2ccc(F)cc2)c2cc3c(cc2c1=O)OCCO3,-6.89%
17,COc1cc(NC(=S)N2CCCC(C)C2)cc(OC)c1OC (stereo not drawn),6.42%
18,O=C1c2cccc3c([N+](=O)[O-])ccc(c23)C(=O)N1CC1CCCO1 (stereo not drawn),84.1% (active)
19,CCOC(=O)c1sc(NC(=O)CSc2nc(O)c(Cc3ccccc3)c(=O)[nH]2)nc1C,1.47%
20,O=C(NCc1ccc2c(c1)OCO2)c1ccc2c(c1)C(=O)N(CC1CCCO1)C2=O (stereo not drawn),16.9%
21,CC(C)c1csc(CN2CCC(CO)(Cc3ccccc3)CC2)n1,-3.76%
22,Nc1nc(SCC(=O)NCCN2CCOCC2)nc2sc3c(c12)CCC3,4.71%
23,O=C(COC(=O)c1cc(-c2cccs2)nn1-c1ccccc1)Nc1cc([N+](=O)[O-])ccc1Cl,7.72%
24,COc1ccc(/C=C2/C(=O)OCc3cc(OC)c(OC)cc32)c(OC)c1,-8.99%

row,SMILES,inhibition
1,Cc1ccc(NC2=C(Cl)C(=O)OC2OC(=O)c2ccccc2C)cc1 (stereo not drawn),-14.9%
2,CCn1cc(-c2cc(C(=O)O)on2)c(C)n1,1.59%
3,N#CC1(NC(=O)COc2ccc3oc4ccccc4c3c2)CCCCC1,-7.56%
4,CCCCCCCCn1c2c(c(=N)c3c1CCC3)CCCC2,28.8% (active)
5,CCOC(=O)Cc1csc(NC(=O)CSc2ccc(Br)cc2)n1,-6.41%
6,CC/S(CC1CC1(Cl)Cl)=N\S(=O)(=O)c1ccc(C)cc1 (stereo not drawn),-3.44%
7,CC(C)(C)C(=O)c1cnc(Nc2ccccc2)s1,-8.48%
8,N/C(=N/O)c1cccn1Cc1ccccc1[N+](=O)[O-],-3.45%
9,CC1=NN(c2ccccc2)C(=O)C1C(=O)c1ccc([N+](=O)[O-])cc1 (stereo not drawn),1.28%
10,CC(=O)C1C(c2ccc(Cl)cc2)c2c(n[nH]c2C)CC1(C)O (stereo not drawn),-3.07%
11,CC(Sc1nc2c([nH]c3ccccc32)c(=O)n1C)c1ccccc1 (stereo not drawn),8.9%
12,O=C(/C=C/c1ccccc1)c1ccoc1,4.74%
13,CCC1C(=O)c2ccccc2N(C)C1=O (stereo not drawn),3.79%
14,O=C(O)c1ccc2c(c1)C(=O)N(c1ccc(/C=C/C(=O)c3ccccc3)cc1)C2=O,-0.8%
15,O=C(/C=C/c1ccc(F)cc1)Nc1cccc(S(=O)(=O)Nc2cccc(C(F)(F)F)c2)c1,-0.34%
16,COc1ccc(C2Nc3ccccc3C(=O)N2c2ccc(Cl)cc2)cc1Cn1cc([N+](=O)[O-])cn1 (stereo not drawn),-3.28%
17,CC1CCN(C(=S)c2cccc(O)c2)CC1,-6.27%
18,CC(=O)c1cc(C#N)c(N2CCCCC2)nc1C,7.39%
19,CS(=O)(=O)N(Cc1ccccc1Cl)c1ccc(C(=O)NCc2cccnc2)cc1,-15.2%
20,CSc1ccc(/C=N/N2CCN(Cc3ccccc3Cl)CC2)cc1,8.51%
21,O=[N+]([O-])c1ccc(N2CCN(CC(O)COc3ccccc3)CC2)cc1 (stereo not drawn),5.02%
22,CCOc1cccc(/C=C/c2ccc3ccccc3n2)c1OC(C)=O,8.04%
23,CCN(CC)c1ccc2c(Nc3ccccc3)c(C=O)c(=O)oc2c1,6.79%
24,O=c1cnnc(Nc2ccccc2F)[nH]1,6.52%

row,SMILES,inhibition
1,Cc1cc(C)n(CCNCc2c(C(=O)N3C[C@@H](C)O[C@@H](C)C3)nc3ccc(Cl)cn23)n1,-4.55%
2,CCCCN(C(=O)COc1ccc(NC(C)=O)cc1)C1CCS(=O)(=O)C1 (stereo not drawn),5.19%
3,Cc1cc(/C=N/NC(=O)CC2(C)OCCO2)c(C)n1-c1ccc(Cl)c(Cl)c1,-8.27%
4,Cc1nnc(-c2ccc(Oc3ccc(C)c(C)c3)c([N+](=O)[O-])c2)o1,2.54%
5,O=C(CN1CCCCC1)Nc1ccccc1Cl,-3.05%
6,COc1ccc(NC(=S)Nc2ccc(S(N)(=O)=O)cc2)c(C)c1,-9.09%
7,O=C(CCN1C(=O)c2ccncc2C1=O)Nc1cc(F)ccc1F,1.62%
8,Cc1cccc(C(=O)N2CCc3c([nH]c4ccccc34)C2CC(C)C)n1 (stereo not drawn),-16.4%
9,CCOC(=O)CCCN1CC(O)=C(c2nc3ccccc3s2)C1=N,-14.8%
10,CC(=O)NCCc1nc2cc(NC(=O)c3ccccc3)ccc2n1C,-9.04%
11,CN(c1ccccc1)c1nc(N)c([N+](=O)[O-])c(NCc2ccco2)n1,-1.5%
12,Cc1cc(C)cc(OCC(=O)NCc2cc(C)nc3ccccc23)c1,8.6%
13,COc1cc(/C=N/O)ccc1OCc1ccc([N+](=O)[O-])cc1,-3.68%
14,Cc1ccc(OCCCC(=O)NC(C)c2ccccc2)c(C)c1 (stereo not drawn),-0.61%
15,CCN(CC)S(=O)(=O)c1cc([N+](=O)[O-])ccc1N=Nc1c(O)n(C)c2ccccc12,6.59%
16,CC1(c2ccccc2)CC(C)(C)N(C(=O)c2cc([N+](=O)[O-])cc([N+](=O)[O-])c2)c2ccccc21 (stereo not drawn),-16.2%
17,Cn1cnnc1SCC(=O)Nc1ccc(N2CCOCC2)cc1,-8.28%
18,O=C(NCc1ccco1)c1ccc(NS(=O)(=O)c2cccc([N+](=O)[O-])c2)cc1,11.7%
19,CCCCCCOc1ccc(OC(=O)c2cccnc2)cc1,-5.46%
20,CC(CC(=O)O)C(=O)c1ccc(Cl)c([N+](=O)[O-])c1 (stereo not drawn),1.72%
21,CCOc1cc(NC(=S)NCc2ccco2)c(OCC)cc1NC(=O)c1ccco1,-15.2%
